Source: PubChem BioAssay
The list is not random: actives were taken first. Their share in the collection is about 6.2%.
Luc counter: blocks Kinase-Glo luciferase, a counter-screen artifact | Q27757 | Potency, µM (titrated, usually from 38.3 µM), for inactives: at the highest dose activity change, negative = inhibition, usual class: inhibitors | hit rate 0.28% among 200,000 | Kinase-Glo luciferase, ATP luminescence, 8 min; further: nearly all actives have a fitted effect of over 60% in size
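Inhibition of Kinase-Glo luciferase light generation was assessed at 10 uM ATP in pH 7.2 imidazole buffer, with luminescence measured after eight minutes at ambient temperature.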
RORgamma inh: blocks mouse ROR gamma transcriptional activity; P51450; Potency, µM (doses to about 53.6 µM), inactives show at the highest dose activity change, negative = inhibition, most hits filed as inhibitors; Drosophila S2 Gal4-RORgamma UAS-luciferase reporter, 20 h; hit rate 5.4% among 310,000; further: nearly all actives have a fitted effect of over 60% in size
Target sequence (P51450 whole entry, looked up, the tested form may be a part): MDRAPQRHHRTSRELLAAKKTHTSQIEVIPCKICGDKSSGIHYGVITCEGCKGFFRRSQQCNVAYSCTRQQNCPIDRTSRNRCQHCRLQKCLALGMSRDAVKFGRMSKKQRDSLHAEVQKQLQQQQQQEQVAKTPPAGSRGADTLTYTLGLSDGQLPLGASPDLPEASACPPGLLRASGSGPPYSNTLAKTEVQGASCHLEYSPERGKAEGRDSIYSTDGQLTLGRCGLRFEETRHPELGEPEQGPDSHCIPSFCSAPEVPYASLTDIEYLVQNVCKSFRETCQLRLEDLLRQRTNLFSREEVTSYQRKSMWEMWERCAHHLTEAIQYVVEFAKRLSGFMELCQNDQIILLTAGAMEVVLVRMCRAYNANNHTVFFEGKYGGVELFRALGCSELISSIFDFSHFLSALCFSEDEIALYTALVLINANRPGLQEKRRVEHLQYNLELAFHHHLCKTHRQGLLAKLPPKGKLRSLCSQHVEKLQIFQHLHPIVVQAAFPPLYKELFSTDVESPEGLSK
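Schneider cells (Drosophila), stable Gal4 DBD–ROR gamma + UAS-luc; 1 hr cmpd preincubation; Cu2+ induction 700 uM final; 20 hr ambient; luminescence.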
VP16 counter: Gal4-VP16 reporter inhibition counter-screen; Drosophila S2 Gal4-VP16 UAS-luciferase, luminescence, 20 h; Potency, µM (series often up to 53.6 µM), inactives show at the highest dose activity, negative = inhibition, hits mostly inhibitors; hit rate 3.5% among 310,000; AID 2546;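 further: Gal4-VP16 expression switched on by copper sulfate through the metallothionein promoter; nearly all actives have a fitted effect of over 50% in size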
* hit, by the source's call; ? = inconclusive; / = no result given; [ ] = another dose, or the depositor's remark. The call rests on the fitted dose curve; in most records, active means well fitted curve in the direction sought with a large enough effect; inconclusive means small, poorly fitted or top-dose-only effect, or another doubt; inactive means no such curve, though single readings can be large; an effect the other way counts as inactive or inconclusive. On the % scale 0 is the no-effect control and ±100 the full control effect; potency means the concentration at half of the fitted maximal effect.

SMILES | Luc counter | RORgamma inh | VP16 counter
CCOC(=O)/C(C#N)=C\c1cccnc1 | 4% | -18% | -3%
CCOC(=O)CCNC(=O)CNC(=O)OCc1ccccc1 | 5% | -3% | 1%
CSc1cccc(CN2CCC(CCC(=O)NC3CC3)CC2)c1 | / | -10% | -3%
COc1ccc(OCC(=O)Nc2cccc3cccnc23)cc1 | -2% | -16% | -13%
Cc1[nH]c(=S)sc1Cc1ccc(F)cc1 | 0% | 4µM* | 10µM*
COc1cc(C)ccc1Oc1ncnc(N)c1[N+](=O)[O-] | / | 10% | -4%
Cc1cc(NC(=O)c2ccc(S(=O)(=O)N(C)CC3CCCO3)cc2)no1 (stereo unspecified) | -3% | ? | -10%
COc1ccc(N2CCN(C(=O)CCN3C(=S)NC(C)(C)CC3C)CC2)cc1 (stereo unspecified) | -4% | 11µM* | -5%
Cc1ccc(C)c(OCCCCCn2ccnc2)c1 | 2% | 8.9µM* | -30%
CCN(CC(=O)NCc1ccc(F)cc1)C(=O)C1CC1C (stereo unspecified) | / | 1% | 5%
O=C(Nc1nc2ccccc2[nH]1)c1ccc(S(=O)(=O)N2CCOCC2)cc1 | 1% | 11% | ?
N#CCC(=O)N/N=C/c1cc(Br)ccc1OCc1cccc2ccccc12 | / | 2% | -12%
Cc1ccc(S(=O)(=O)Nc2ccc(O)c(C(=O)O)c2)c(C)c1 | 0% | / | /
COc1ccc(C(=O)N2CCNC(=O)C2CC(=O)Nc2cc(Cl)ccc2OC)cc1 (stereo unspecified) | / | -29% | -14%
N#CC(c1cccc(Cl)c1)c1ccc2c(C(F)(F)F)cc(C(F)(F)F)nc2n1 (stereo unspecified) | ? | 5µM* | 4µM*
O=C(NC1=NCCS1)c1csc2ccccc12 | -17% | 7.9µM* | ?
CCc1nnc(NC(=O)c2csc3c2CCC(C)C3)s1 (stereo unspecified) | -1% | -3% | 13%
O=C(C(=S)N1CCOCC1)c1c[nH]c2ccccc12 | 0% | 9% | 2%
O=C(NCC(=O)N(c1cccc(F)c1)C(C(=O)NCC1CCCO1)c1ccccc1)c1ccco1 (stereo unspecified) | / | 6.3µM* | 3%
O=C(Nc1ccc(N2CCCC2)c(Cl)c1)c1cccs1 | ? | 11% | -25%
CCCCCNCCCCC | / | -23% | 1%
COc1ccc(Cc2nc3ccccc3n2CC(=O)N/N=C/c2ccc(C)cc2O)cc1OC | -1% | 3.5µM* | 6.3µM*
C=CCC(C)(O)c1cccc(C(F)(F)F)c1 (stereo unspecified) | -2% | 10% | -8%
Nc1cccnc1Sc1ccc([N+](=O)[O-])cn1 | 10% | 4µM* | ?
C/C(=N\NC(=S)Nc1ccccc1C)c1ccc(O)cc1 | 0% | 10µM* | ?
SMILES | Luc counter | RORgamma inh | VP16 counter
CCc1nnc(NC(=O)CSCc2cc(=O)n3ccsc3n2)s1 | / | 3% | -1%
CCOc1ccc(C(=O)NC(=S)Nc2ccccc2N2CCCCC2)cc1[N+](=O)[O-] | -1% | ? | 0.5µM*
CC(=O)c1c(C)[nH]c(-c2ccccc2)c1C | -2% | -20% | ?
C=CCc1ccccc1OCC(=O)NNC(=S)NCc1ccccc1 | / | 1.4µM* | 10µM*
O=C(Nc1ccccc1N1CCOCC1)c1ccc2c(c1)OCCO2 | / | -4% | ?
Cn1cccc1/C=N/NC(=O)c1cc2ccccc2cc1O | / | 1.4µM* | 2µM*
COc1ccc(C2=Nn3c(nnc3-c3cc(OC)cc(OC)c3)SC2)cc1 | / | -8% | -24%
Cc1[nH]nc(-c2ccc(OCc3cnn(-c4ccccc4)c3)cc2O)c1Oc1ccc(F)cc1 | -6% | 7.1µM* | 10µM*
CC(C)(C)C1CCc2sc(-c3nnc(CCl)o3)cc2C1 (stereo unspecified) | 0% | -17% | -3%
COc1ccc(-c2nc(CS(=O)CC(=O)NCc3ccco3)c(C)o2)cc1 (stereo unspecified) | 0% | -23% | -1%
CC(C)CSc1n[nH]c(=S)s1 | 1% | 10µM* | -10%
CN1CCN(C(=O)c2ccccc2NC(=O)c2ccccc2Br)CC1 | / | -10% | 0%
O=C1NC[C@@H](Cc2cccc3ccccc23)N(CC2CCCCC2)C1=O | / | 8% | -4%
Cc1cccc(/C(N)=N/OC(=O)CCc2ccccc2)c1 | / | -30% | 2%
O=C(c1ccncc1)N1CCC2(CC1)CN(c1ncccn1)C2 | -2% | -6% | -5%
CNC(CC(=O)c1ccc([N+](=O)[O-])cc1)C(Cl)(Cl)Cl (stereo unspecified) | 3% | ? | 13µM*
COc1ccc(NC(=O)c2c(Nc3ccccc3)sc(C(=O)c3ccc(F)cc3)c2N)cc1 | -5% | -120% | 13µM*
O=C(Nc1ccccc1CC[N+](=O)[O-])N1CCN(c2ccccc2)CC1 | 0% | ? | ?
COc1ccc(OCC(=O)NCCNC(=O)c2ccccn2)cc1 | / | 4% | -10%
